Assay outcomes deposited in PubChem by NMMLSC.
RGS8-Gao – RGS8-Galphao binding modulators, primary screen, biochemical, multiplexed bead flow cytometry; Guanine nucleotide-binding protein G(o) subunit alpha (Homo sapiens), P09471; actives lie on both sides; response (percent of control binding), % at 10 µM; 220,000 tested, 0.34% active; AID 1423, 2008; in the data active = response below about 60% or above about 140%; inactive = in between;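 also: Galphao activated as the GDP aluminium fluoride complex binding bead-coupled RGS8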
Target sequence (P09471 whole entry, looked up): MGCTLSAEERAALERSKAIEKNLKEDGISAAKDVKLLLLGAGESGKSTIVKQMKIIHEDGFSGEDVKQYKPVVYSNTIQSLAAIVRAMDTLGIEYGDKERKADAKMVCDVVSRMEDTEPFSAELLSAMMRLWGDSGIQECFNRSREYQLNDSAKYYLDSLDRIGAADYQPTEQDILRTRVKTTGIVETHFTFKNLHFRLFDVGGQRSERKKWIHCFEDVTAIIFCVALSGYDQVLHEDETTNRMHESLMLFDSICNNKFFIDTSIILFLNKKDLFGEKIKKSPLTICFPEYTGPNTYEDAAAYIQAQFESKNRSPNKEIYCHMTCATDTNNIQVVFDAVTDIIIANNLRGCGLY
GSH fluor – compound fluorescence on glutathione beads, profiling panel, artefact control, biophysical, 488/530 nm, flow cytometry; GSH beads flow cytometry, compound fluorescence 488/530 nm; active compounds read high; fluorescence (KMESF) at 10 µM; 190,000 tested, 0.25% active; AID 1776, 2009; in the data active = fluorescence above about 89;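 also: glutathione beads carrying GST-tagged Bcl family fusion proteins plus one bare bead set; values are compound well signal with DMSO vehicle wells as background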
Avidin fluor – green autofluorescence of compounds with avidin beads – biophysical, 488/530 nm, flow cytometry, artefact control, profiling panel. compound fluorescence 488/530 nm; active compounds read high. fluorescence (KMESF) at 10 µM. 220,000 tested, 0.38% active. AID 1775, 2009; in the data active = fluorescence above about 47
RGS7-Gao – RGS7-Galphao binding modulators, primary screen, biochemical, multiplexed bead flow cytometry; Guanine nucleotide-binding protein G(o) subunit alpha (Homo sapiens), P09471; actives lie on both sides; binding response (% of control), % at 10 µM; 220,000 tested, 0.35% active; in the data active = binding response below about 49% or above about 150%; inconclusive = no clear call, values can overlap the other calls; inactive = in between;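 also: fluorescent Galphao held in activated GDP-AlF4 state binding bead-coupled RGS7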
RGS4-Gao reg – modulators of RGS4 binding to Galphao, primary screen, biochemical, multiplexed bead flow cytometry | AID 1415, 2008 | actives lie on both sides | binding response (% of control), % at 10 µM | Guanine nucleotide-binding protein G(o) subunit alpha (Homo sapiens), P09471 | 220,000 tested, 0.33% active; in the data active = binding response below about 49% or above about 150%; inactive = in between;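 also: fluorescent Galphao activated with aluminum fluoride binding bead-coupled RGS4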
RGS16-Gao HTS – modulators of RGS16 binding to Galphao, primary screen, biochemical, human proteins, multiplexed bead flow cytometry. AID 1441, 2008. binding response (% of control), % at 10 µM. 220,000 tested, 0.38% active. bead-based flow cytometry RGS16-Galphao binding, fluorescence; actives lie on both sides. Regulator of G-protein signaling 16 (Homo sapiens) + Guanine nucleotide-binding protein …; call rule not given here;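 also: Galphao activated by GDP with aluminum fluoride before binding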
The depositor's hits bear a star; ? = inconclusive; . = not tested or not shown; [ ] = remark or other dose. Sampled rows, rich in hits. Any-hit rate of the full collection: about 1.2%.

SMILES	RGS8-Gao	GSH fluor	Avidin fluor	RGS7-Gao	RGS4-Gao reg	RGS16-Gao HTS
CCCCNC(=O)c1cnc2n(c1=O)CCS2	101	23	29	103	102	99
CN(C)S(=O)(=O)c1cccc(NC(=O)COC(=O)COc2ccc(Br)cc2)c1	99	.	20	?	93	98
Cc1ccc(NC(=O)CN2C(=O)N/C(=C/c3cccn3-c3ccc(C(=O)O)cc3)C2=O)cc1	28*	4	-5	-13*	26*	7
COc1ccc(-c2cnn(-c3ccccc3)c2N)cc1OC	100	20	15	101	98	87
CCOC(=O)Cn1nc(-c2ccc(Cl)cc2)cc1N	101	6	10	100	102	103
Cc1cc(C)n(-c2ncnc3sc(C)c(C)c23)n1	103	14	53*	105	109	114
CCOC(=O)/C(C#N)=C/Nc1ccccc1OC(F)(F)F	95	.	105*	?	134	91
O=c1cc(-c2ccccc2Cl)oc2c(NS(=O)(=O)c3cccs3)ccc(O)c12	86	.	7	?	87	90
COc1cccc(OC)c1OCCCCN1CCCC1	100	15	56*	107	98	95
COC(=O)C1=C(C)NC(=O)C1(NC(=O)CN1CCCC1=O)C(F)(F)F (stereo unspecified)	101	22	55*	110	104	103
Cc1cc(C(=O)OCc2nnc(-c3ccccc3)o2)c(C)n1-c1ccccc1	102	261*	7	101	101	106
COc1nc(Nc2ccc(C(C)=O)cc2)nc(OC)n1	94	33	76*	149	188*[activator]	239
CC1=CC=CN2CC(O)CN=C12 (stereo unspecified)	103	15	26	104	106	98
CCOc1ccccc1C(=O)NCCC(=O)O	134	17	6	109	115	253
COc1ccc2c(C)cc(SCC(=O)Nc3ccc(Cl)cn3)nc2c1	98	9	10	98	100	90
CN(CC(=O)N1CCN(c2ccccn2)CC1)S(=O)(=O)c1ccccc1	100	12	49*	106	104	101
CSCC[C@H](NC(=O)OC(C)(C)C)c1nnc(SCC=C(C)C)o1	100	267*	8	101	100	101
N#Cc1cc(-c2ccccc2)cnc1Sc1ccc(Cl)cc1	99	23	8	101	100	103
CCN(CC)CCn1c(-c2ccc(C)cc2)nc(=S)c2c1CC(C)(C)OC2	102	.	6	?	107	105
CCCN(CCC)S(=O)(=O)c1ccc(NS(=O)(=O)c2ccc(F)cc2)cc1	99	19	52*	110	102	101
CCOC(=O)c1c(C)[nH]c(C(=O)CSc2nnc(-c3ccncc3)n2CC)c1C	99	36	13	100	101	105
COc1ccccc1NC(=O)CCN1CCCCCC1	4.6*	32	-2	0.6*	3.0*	-2.5*
CCOC(=O)c1ccccc1NC(=O)Cn1cnc2c1c(=O)n(C)c(=O)n2C	7.8*	11	-3	-8.2*	-24*	-15*
O=C(Nc1ccc(S(=O)(=O)N2CCCC2)cc1)N1c2ccccc2Sc2ccccc21	98	24	77*	127	100	103
CC1Cc2ccccc2N1C(=O)CCS(=O)(=O)c1cccs1 (stereo unspecified)	148*[activator]	150*	125*	322*[activator]	222*[activator]	634
SMILES	RGS8-Gao	GSH fluor	Avidin fluor	RGS7-Gao	RGS4-Gao reg	RGS16-Gao HTS
CCCc1cc(=O)[nH]c(SCC(=O)Nc2ccc(OC(F)F)cc2)n1	103	260*	7	103	103	103
O=C1S/C(=C\c2ccc(N3CCOCC3)o2)C(=O)N1Cc1ccc(F)cc1	124	15	31	153*[activator]	165*[activator]	386
COc1ccc(/C(C)=N/NC(=O)Cn2nc([N+](=O)[O-])cc2C)cc1	99	.	3	?	97	93
O=C1CCCC/C1=C\Nc1ccc(S(=O)(=O)Nc2cnc3ccccc3n2)cc1	101	.	6	?	102	99
Cc1ccc(C(=O)Nc2ccc(CC(=O)O)cc2)o1	100	254*	6	98	97	97
O=[N+]([O-])c1cc(S(=O)(=O)Nc2cccc(Cl)c2)ccc1N/N=C/c1ccc(N2CCOCC2)cc1	99	.	8	?	98	99
CN1CCN(/C(=N\O)c2nonc2N)CC1	103	24	5	97	99	108
COC(=O)c1[nH]c2ccccc2c1NC(=O)CN1CCCCCC1	106	25	5	106	106	112
CCC(C(=O)Nc1cccc(C(=O)O)c1C)c1ccccc1 (stereo unspecified)	95	11	9	89	89	92
CCOC(=O)N1CCC(NC(=O)c2cnc3n(c2=O)CCS3)CC1	2.7*	18	-2	-21*	-14*	-13*
CCOC(=O)N/N=C\c1ccc(-c2cccc(C(F)(F)F)c2)o1	103	12	6	104	103	100
CCOc1cccc(C(=O)Nc2cccc(-c3nnc(-c4ccc(C)cc4)o3)c2)c1	109	24	46	143	151*[activator]	341
Cc1cccc(-n2cc(CNCCc3nc(C)cc(C)n3)c(-c3cccc(F)c3)n2)c1	96	.	4	?	93	92
Cc1ccc(C(=O)NCc2ccccn2)cc1Cl	100	12	13	100	99	100
CCN(CC)S(=O)(=O)c1csc(C(=O)OCC(=O)c2ccccc2)c1	95	104*	4	88	83	86
COC(=O)C(C(=O)OC)c1ccccc1[N+](=O)[O-]	100	272*	7	100	102	102
COc1ccc(NC(=O)CC(C)=O)c(OC)c1	102	.	9	?	101	99
Cc1cc(N)nc(C)c1C#N	100	20	10	98	100	100
CC(C)c1onc(C(=O)N2C(C)CCCC2C)c1[N+](=O)[O-] (stereo unspecified)	102	10	3	99	99	107
COc1ccccc1NS(=O)(=O)c1ccc(OC)c(OC)c1	104	22	113*	126	106	98
CN1C(=CC=C2C=C(I)C(=O)C(I)=C2)C(C)(C)c2ccccc21	97	.	20	?	102	98
